From PubChem BioAssay
GCN5L2 inh: qHTS Assay for Inhibitors of GCN5L2; Histone acetyltransferase KAT2A (Homo sapiens), Q92830; GCN5L2 HAT assay, ThioGlo1 CoA-SH fluorescence; Potency, µM (titrated, usually from 58.9 µM), for the others: at the top dose activity change, negative = inhibition, hits mostly inhibitors; 390,000 tested, 0.21% active; AID 504327, 2011; further: potency means the concentration at half of the fitted maximal effect
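Titration-based screen in which CoA formation is detected via maleimide probe ThioGlo1 (50uM) turning fluorescent on thiol reaction; substrates H3(1-25) 75uM and acetyl-CoA 70uM, GCN5L2 20nM, 20 min incubation at room temperature.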
Pin1 inh: qHTS Assay to Find Inhibitors of Pin1. Peptidyl-prolyl cis-trans isomerase NIMA-interacting 1 (Homo sapiens), Q13526. Pin1 FP peptide displacement, HiFluor488, 10 min. Potency, µM (doses to about 115 µM), without a hit: at the top dose activity, negative = inhibition, usual class: inhibitors. 390,000 tested, 0.009% active. AID 504891, 2011; active means well fitted inhibition curve with a large enough effect in the polarisation, with a control signal flat, not every such curve was filed as active; inconclusive means small, poorly fitted or top-dose-only effect, or effect the other way, or a change in a side signal; inactive means no such curve, though single readings can be large or run the other way; the % refers to the polarisation; further: potency means the concentration at half of the fitted maximal effect
KCNH2 3.1 block: qHTS for Inhibitors of KCHN2 3.1: Mutant qHTS. Potassium voltage-gated channel subfamily H member 2, brain isoform KCNH2 3.1 (human). U2OS KCNH2 3.1, thallium flux FluxOr; hits give low values. activity change, % (tested at about 1.8 µM). 340,000 tested, 0.95% active. AID 720553, 2013;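 active means maximum activity change below -70%; inconclusive means maximum activity change from -70% to -50%; inactive means maximum activity change above -50%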;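 further: thallium influx rate constant from kinetic fluorescence after stimulation buffer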
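Kinetic fluorescence (2 min after stimulation buffer) measures Tl+ influx through KCNH2 3.1 expressed by viral transduction in U2OS cells; the rate constant is normalized against DMSO controls serving as positive and negative references.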
PGK inhibitor: qHTS Assay to Find Inhibitors of Phosphoglycerate Kinase | Potency, µM (doses to about 57.5 µM), inactives show top-dose activity change, negative = inhibition, hits mostly inhibitors | Phosphoglycerate kinase, glycosomal (Trypanosoma brucei brucei), P07378 | PGK/GAPDH coupled, Kinase-Glo luminescence, 60 min | 380,000 tested, 0.043% active; further: potency means the concentration at half of the fitted maximal effect; nearly all actives have a fitted effect of over 60% in size
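Luminescent ATP detection (Kinase-Glo Plus) follows a 60-minute room-temperature incubation, with wells lacking PGK as controls. Buffer: 100 mM TEA (pH 7.6), 5 mM MgCl2, 0.01% Tween-20. Coupling enzyme GAPDH (100 nM final) supplies unstable 1,3-BPG in-well.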
RGS4 inh: Inhibitors of Regulator of G Protein Signaling (RGS) 4: qHTS. Transcreener GDP fluorescence polarization, RGS4-accelerated GTP hydrolysis. 390,000 tested, 0.039% active. Regulator of G-protein signaling 4 (Homo sapiens), P49798. AID 504845, 2011. Potency, µM (highest dose often 114 µM), for inactives: top-dose activity change, negative = inhibition, actives largely listed as inhibitors; further: potency means the concentration at half of the fitted maximal effect; nearly all actives have a fitted effect of over 75% in size
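MLSMR compounds (23 nl, pin-transferred) preincubated 10 min at room temperature with a 500nM (2x) first reagent, then RGS4 at 900nM (2x) plus Transcreener GDP mix added; fluorescence polarization (620/688 nm) read before and after 90 min at 30 °C.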
hERG WT inh: qHTS for Inhibitors of KCHN2 3.1: Wildtype qHTS; activity change, % at 1.84 µM; AID 720551, 2013; U2OS, BacMam KCNH2, thallium flux FluxOr; hits give low values; Voltage-gated inwardly rectifying potassium channel KCNH2 (Homo sapiens), Q12809; 340,000 tested, 0.37% active;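 active means maximum activity change below -70%; inconclusive means maximum activity change between -70% and -50%; inactive means maximum activity change above -50%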
Target sequence (Q12809 whole entry, looked up): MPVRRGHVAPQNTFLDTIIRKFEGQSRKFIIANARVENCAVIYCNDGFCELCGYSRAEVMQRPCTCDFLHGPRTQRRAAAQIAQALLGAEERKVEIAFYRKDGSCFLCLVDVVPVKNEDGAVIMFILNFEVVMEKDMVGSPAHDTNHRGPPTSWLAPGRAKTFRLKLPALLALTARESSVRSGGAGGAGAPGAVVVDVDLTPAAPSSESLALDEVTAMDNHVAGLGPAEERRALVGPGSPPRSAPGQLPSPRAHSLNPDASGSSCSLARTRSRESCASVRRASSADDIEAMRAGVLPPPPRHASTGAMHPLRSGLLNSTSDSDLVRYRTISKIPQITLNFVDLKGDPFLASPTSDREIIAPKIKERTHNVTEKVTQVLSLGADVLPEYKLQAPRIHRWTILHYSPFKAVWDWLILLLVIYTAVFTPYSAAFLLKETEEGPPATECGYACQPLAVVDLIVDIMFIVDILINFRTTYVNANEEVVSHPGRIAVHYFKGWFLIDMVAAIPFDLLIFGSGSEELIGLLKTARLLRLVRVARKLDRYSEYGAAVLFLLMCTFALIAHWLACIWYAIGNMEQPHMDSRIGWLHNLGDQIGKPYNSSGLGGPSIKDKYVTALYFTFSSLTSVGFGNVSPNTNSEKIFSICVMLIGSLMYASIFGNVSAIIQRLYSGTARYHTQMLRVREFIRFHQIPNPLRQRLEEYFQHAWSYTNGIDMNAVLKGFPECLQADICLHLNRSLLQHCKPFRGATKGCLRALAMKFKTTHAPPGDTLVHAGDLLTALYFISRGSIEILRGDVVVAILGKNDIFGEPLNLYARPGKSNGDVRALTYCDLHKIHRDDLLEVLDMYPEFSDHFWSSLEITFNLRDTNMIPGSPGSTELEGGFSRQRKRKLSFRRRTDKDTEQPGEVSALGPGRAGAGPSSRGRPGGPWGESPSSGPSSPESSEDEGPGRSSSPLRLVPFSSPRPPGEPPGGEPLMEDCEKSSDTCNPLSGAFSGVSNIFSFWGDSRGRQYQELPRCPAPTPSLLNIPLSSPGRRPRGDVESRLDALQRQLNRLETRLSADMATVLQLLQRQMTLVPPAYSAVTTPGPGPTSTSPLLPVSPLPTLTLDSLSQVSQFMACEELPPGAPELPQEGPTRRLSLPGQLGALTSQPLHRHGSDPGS
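U2OS cells were transduced with wild-type KCNH2 virus (2.03 x 10^8 / mL) for 4 h at room temperature, then cultured overnight at 37 C. Thallium flux was read with FluxOr dye. Rate constants were normalized to DMSO controls.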
* marks the source's active call; other numbers are inactive results; i = inactive; ? = inconclusive; . = no result given; ! = not confirmed by another sample; [ ] = another dose, or the depositor's remark. Shown are actives, neighbours in structure and some others; about 1.2% of the full set was active somewhere. Unless noted, the call rests on the fitted dose curve; in most records, active means well fitted curve in the direction sought with a large enough effect; inconclusive means small, poorly fitted or top-dose-only effect, or another doubt; inactive means no such curve, though single readings can be large; an effect the other way counts as inactive or inconclusive. On the % scale 0 is the no-effect control and ±100 the full control effect.

SMILES	GCN5L2 inh	Pin1 inh	KCNH2 3.1 block	PGK inhibitor	RGS4 inh	hERG WT inh
CCOC(=O)c1c(C)n(C)c2ccc(OC(=O)c3ccc([N+](=O)[O-])cc3)cc12	8.91µM*	-7.0%	-6.7	i	18.4%	-14.3
COc1ccccc1C1/C(=C(/O)c2ccc(C)cc2)C(=O)C(=O)N1CC(C)O (configuration not stated)	-11.8%	-2.3%	4.6	-2.7%	-12.5%	11.9
Cc1nn2c(=O)cc(COC(=O)c3ccc(NC(=O)c4cccc(Br)c4)cc3)nc2s1	0.3%	0.2%	.	-1.9%	-27.1%	.
Cc1cc(C)nc(SCC(=O)OCC(=O)Nc2nc3ccccc3s2)n1	-3.6%	22.6%	5.2	i	-19.6%	4.1
CCOc1ccc(NC(=O)CC2C(=O)N(c3cccc(C)c3)C(=O)N2Cc2ccco2)cc1 (configuration not stated)	-1.0%	-2.7%	.	-4.3%	6.2%	.
S=C(Nc1ccccc1)Nc1nccs1	-12.1%	-0.3%	16.2	-4.0%	10.6µM*!	-5.7
O=C(CCc1cn(Cc2ccc(F)cc2)c2ccccc12)NCCc1ccc(Cl)cc1	-4.1%	31.1%	.	i	1.2%	.
CCOc1ccc(C(=O)CCC(=O)N(CC)CC(=O)NCc2ccc(Cl)cc2)cc1	0.1%	-0.9%	-1.6	-1.1%	-4.3%	-159.9*
CC(C)c1ccc(NC(=O)CSc2n[nH]c(=O)n2Cc2ccco2)cc1	2.6%	-4.1%	-88.2*	-13.1%	6.3%	-1.5
Cc1ccc(Nc2ccc(N3CCN(c4ccc([N+](=O)[O-])cc4)CC3)nn2)cc1	-1.5%	0.2%	-108.9*	-9.5%	1.9%	-85.5*
OCC1(CCOc2ccccc2)CCN(Cc2cccn2-c2ncccn2)CC1	1.0%	4.9%	-93.3*	-6.8%	13.3%	-16.4
Cc1c(C)c2cc3c(c(C)c2oc1=O)OCN(CCc1ccc(F)cc1)C3	-15.6%	-6.5%	.	0.6%	9.1%	.
CSc1ccc(CN(C)CC(=O)NCc2ccccc2)cc1	-4.7%	-8.3%	-7.8	-7.3%	16.9%	13.8
CCC(C)NC(=O)c1cccc(OCc2c(C)noc2C)c1 (configuration not stated)	-6.1%	-13.2%	-6.9	-4.6%	-51.1%	-1.5
CNCC(O)CN(c1ccccc1)c1ccccc1 (configuration not stated)	8.3%	5.8%	-81.3*	-6.9%	-5.9%	5.4
COc1ccccc1/C=C1/SC(=S)N(CCC(=O)Nc2cccnc2)C1=O	?	?	18.5	-4.3%	-15.1%	15.0
C#CCCOC(=O)N1C2=NC(C(=O)OC)=C(C(=O)OC)[C@@H]3N(Cc4ccccc4)c4ccccc4[C@]23C[C@H]1C(=O)OC	14.2%	6.1%	-135.7*	i	-5.5%	-3.2
CN(C)c1ccc(CNC(=O)c2ccc(Cn3c(SCc4ccccc4)nc4cccnc43)cc2)cc1	-10.6%	35.4%	.	-4.8%	0.6%	.
Cc1cc(/C=C2\SC(=S)N(Cc3ccco3)C2=O)c(C)n1-c1ccccc1	-11.1%	?	-22.6	i	-50.2%	-81.0*
O=C(c1ccco1)N1CCN(c2ncccn2)CC1	-4.7%	1.4%	15.5	-5.1%	-10.7%	2.7
CCN1CCN(CCCNC(=O)Cn2c(-c3cccs3)cc3cc(F)ccc32)CC1	1.4%	6.1%	.	0.0%	33.9%	.
COc1ccc(-c2cc3nc(C)c(CCC(=O)N4CCN(c5cc(C)ccc5C)CC4)c(C)n3n2)c(OC)c1	0.6%	-8.1%	.	i	3.8%	.
CC(C)C[C@@H](CN1CCCC1CN1C(=S)NC[C@@H]1Cc1ccc(O)cc1)N1C[C@H](Cc2ccccc2)N(CCc2ccccc2)C1=S (some centres not stated)	.	?	-49.5	3.8%	31.9%	-70.8*
COC(=O)C1CCN(C(=O)c2oc3c(Cl)cc(C)cc3c2C)CC1	-9.9%	2.8%	11.5	i	-29.3%	-6.5
CCN(CCCNC(=O)Cn1ncc2c(=O)oc3ccccc3c21)c1cccc(C)c1	-6.8%	8.5%	-180.1*	-3.1%	-14.3%	-165.2*
SMILES	GCN5L2 inh	Pin1 inh	KCNH2 3.1 block	PGK inhibitor	RGS4 inh	hERG WT inh
COc1nc(N2CCOCC2)nc(C)c1[N+](=O)[O-]	0.3%	2.2%	15.7	-9.6%	-4.0%	-107.4*
COc1ccc(NC(=O)N(C)[C@H]2C[C@H]3c4[nH]c5ccccc5c4CCN3C[C@H]2[C@H](C)O)cc1	.	.	0.4	i	.	-1.9
COc1ccc(C2Nc3ccccc3C(=O)N2Cc2ccccc2)cc1COc1ccc(F)cc1 (configuration not stated)	.	-3.7%	.	.	.	.
O=C(CNC(=S)N(CCCN1CCOCC1)Cc1cccs1)NCCCN1CCOCC1	-0.9%	0.9%	14.9	-4.8%	8.9%	19.0
Cc1nc(N)nc(N/N=C/c2ccccc2)n1	-3.4%	3.6%	-1.5	-0.5%	-19.2%	-75.6*
CCOC(=O)n1cc(-c2cnc(CNC(=O)C(C)(c3ccccc3)c3ccccc3)o2)c2ccccc21	-11.8%	14.9%	-72.6*	-1.0%	-5.7%	-40.4
O=C(CO/N=C/c1ccc(OC(F)F)cc1)NCc1cccs1	-5.5%	-2.3%	-79.5*	i	-0.2%	-15.9
S=C(NCCCc1cnc[nH]1)NCCCN(CCc1ccccc1)c1ccc(Br)cn1	.	1.8%	.	.	-20.2%	.
COc1cccc(O)c1CN1CCC(C(=O)Nc2ccc(Oc3cccnc3)cc2)CC1	-4.3%	-0.9%	-23.3	i	-43.6%	-3.3
COc1cccc(CNC(=O)Cc2ccc(-c3ccccc3)cc2)c1	-2.8%	?	-6.7	-6.5%	-28.0%	0.0
O=C(NCc1nnc(-c2cc3ccccc3[nH]2)o1)c1ccccc1	.	3.2%	.	.	.	.
O=c1c(-c2ccc([N+](=O)[O-])cc2)coc2c(O)c(O)ccc12	-9.2%	?	-40.8	8.91µM*	-29.9%	-1.2
O=C(CCn1c(=O)c2sccc2n(CC(=O)NCc2ccco2)c1=O)NCc1ccccc1	-29.6%	44.5%	3.0	-9.1%	-19.6%	-254.0*
CCOc1ccc2nc(N3CCCC(C(=O)N4CCN(CC)CC4)C3)sc2c1 (configuration not stated)	-6.0%	2.0%	-85.6*	-1.4%	-3.0%	5.8
COc1cccc(-c2ccc(NC(=O)C3CCCN(Cc4ccco4)C3)cc2)c1 (configuration not stated)	.	0.7%	-6.4	3.0%	-22.7%	6.4
CCSc1nnc(Cc2cc(=O)[nH]c(=O)[nH]2)n1-c1cccc(C)c1	-14.3%	-4.9%	19.0	-1.2%	1.8%	7.2
COc1cccc(-c2ccc(NC(=O)C3CCCN(CCCn4nc(C)cc4C)C3)cc2)c1 (configuration not stated)	-2.6%	-0.3%	-74.0*	2.6%	24.3%	0.7
O=C(Nc1cccc(C(F)(F)F)c1)Nc1cc(Cl)ccc1C(=O)O	22.4µM*	.	.	.	.	.
